Drawing on PubChem BioAssay (NCATS), this text covers activation, Potency and viability for 20 compounds.

For assay [1], the target named is Cellular tumor antigen p53 (Homo sapiens) (UniProt P04637). Nature of the assay: Primary qHTS for small molecule compounds that upregulate eGFP-tagged delta133p53alpha (in N-terminal) cells. (AID 2060322). Further: nearly all actives have a fitted effect of over 75% in size. Further: potency means the concentration at half of the fitted maximal effect.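 On activation: cells pre-induced with doxycycline then dosed without doxycycline; series mostly up to about 56 µM; 0% = DMSO vehicle and 100% = reference activator.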 The settings on record: NCI-H358 eGFP-delta133p53alpha fluorescence, 24 h; activation: hits give high values. In a few lines: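 NCI-H358 cells pre-induced 24 h with 10 ng/ml doxycycline for eGFP-delta133p53alpha, plated dox-free and exposed 24 h at 37C to titrated compounds. Fixed, Hoechst-stained; gated GFP peak intensity by laser scanning cytometry, normalized to DMSO (0%) and 57.5 uM 5-azacytidine (100%).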
Sequence of Cellular tumor antigen p53 (Homo sapiens) (P04637 whole entry, looked up): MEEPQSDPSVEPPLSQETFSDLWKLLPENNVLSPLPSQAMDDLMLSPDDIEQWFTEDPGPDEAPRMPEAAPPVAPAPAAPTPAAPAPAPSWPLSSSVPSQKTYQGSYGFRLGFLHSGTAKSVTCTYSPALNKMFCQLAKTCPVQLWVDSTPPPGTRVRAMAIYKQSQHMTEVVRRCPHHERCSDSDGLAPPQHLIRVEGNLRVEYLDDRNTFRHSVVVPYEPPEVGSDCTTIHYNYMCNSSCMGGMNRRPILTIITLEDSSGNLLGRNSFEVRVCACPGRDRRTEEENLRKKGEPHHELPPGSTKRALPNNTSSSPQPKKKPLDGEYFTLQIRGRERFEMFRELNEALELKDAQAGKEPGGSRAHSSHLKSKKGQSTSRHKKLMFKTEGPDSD

The target is the same in assay [2]. As to the kind of experiment: Primary qHTS for small molecule compounds that upregulate eGFP-tagged delta133p53alpha (in C-terminal) cells. (AID 2060324).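 Further: 0% = DMSO wells and 100% = 57.5 µM 5-azacytidine.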 The essentials: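 Doxycycline (100 ng/ml, 24 h) first induced the eGFP fusion in NCI-H358 C-terminal-tag cells. Washed-out cells then received titrated compounds for 24 h at 37 °C before paraformaldehyde fixation, Hoechst staining and cytometric GFP quantification.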
Background: In qHTS, concentration-response curves come from the screen itself.

Assay [3] deals with Aldehyde dehydrogenase, mitochondrial (Homo sapiens) (UniProt P05091). Nature of the assay: qHTS for Inhibitors of the Aldehyde Dehydrogenase Family (ALDH2) Validation screens (AID 2061302; active means well fitted inhibition curve with a large enough effect; title and protocol of this record describe different tests; further: potency means the concentration at half of the fitted maximal effect).
For assay [4] the target is unchanged. As to the kind of experiment: qHTS for Inhibitors of the Aldehyde Dehydrogenase Family (ALDH2) Confirmatory screens (AID 2061303; active means well fitted inhibition curve with a large enough effect; title and protocol of this record describe different tests; further: nearly all actives have a fitted effect of over 45% in size; further: potency means the concentration at half of the fitted maximal effect).
Assay [5] in a line: qHTS for Inhibitors of the Aldehyde Dehydrogenase Family (ALDH1A2, ALDH1A3, ALDH2, ALDH3A1) (AID 2061307). Further: nearly all actives have a fitted effect of over 50% in size. On Potency: test system not described further here; potency means the concentration at half of the fitted maximal effect.
Assay [6] has as its target Retinaldehyde dehydrogenase 3 (Homo sapiens) (UniProt P47895). As to the kind of experiment: qHTS for Inhibitors of the Aldehyde Dehydrogenase Family (ALDH1A3) Confirmatory screens (AID 2061311). Further: nearly all actives have a fitted effect of over 60% in size. Further: potency means the concentration at half of the fitted maximal effect.
Assay [7] concerns the target Retinal dehydrogenase 2 (Homo sapiens) (UniProt O94788). As to the kind of experiment: qHTS for Inhibitors of the Aldehyde Dehydrogenase Family (ALDH1A2) Confirmation screens (AID 2061314). Further: nearly all actives have a fitted effect of over 65% in size. Further: potency means the concentration at half of the fitted maximal effect.
For assay [8], the target named is Aldehyde dehydrogenase 1A1 (Homo sapiens) (UniProt P00352). Nature of the assay: qHTS for Inhibitors of the Aldehyde Dehydrogenase Family (ALDH1A1) Confirmatory screens (AID 2061316). Further: nearly all actives have a fitted effect of over 65% in size. Further: potency means the concentration at half of the fitted maximal effect.
In assay [9] the target is Retinaldehyde dehydrogenase 3 (Homo sapiens) (UniProt P47895). Nature of the assay: qHTS for Inhibitors of the Aldehyde Dehydrogenase Family (ALDH1A3) Validation screen (AID 2061312). Further: nearly all actives have a fitted effect of over 45% in size. Further: potency means the concentration at half of the fitted maximal effect.
The target in assay [10] is Aldehyde dehydrogenase, mitochondrial (Homo sapiens) (UniProt P05091). As to the kind of experiment: qHTS for Inhibitors of the Aldehyde Dehydrogenase Family (ALDH2) Primary screen (AID 2061308).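 Further: plate controls were vehicle for no effect and reference inhibitor for full effect; nearly all actives have a fitted effect of over 55% in size.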
Assay [11] concerns the target Retinaldehyde dehydrogenase 3 (Homo sapiens) (UniProt P47895). Nature of the assay: qHTS for Inhibitors of the Aldehyde Dehydrogenase Family (ALDH1A3) Primary screen (AID 2061315).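 Further: plate controls were DMSO vehicle for no effect and reference inhibitor for full effect.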
Assay [12] in a line: BET inhibitor-based combinations targeting novel dependencies in MECOM-rearranged (r) AML: OCI-AML3 cell line (AID 2202232). Further: nearly all actives have a fitted effect of over 35% in size. Further: potency means the concentration at half of the fitted maximal effect. To be noted: Potency: OCI-AML3 viability. The essentials:
(§1)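 Luminescent ATP readout (CellTiter-Glo) after 48 hr drug exposure gives viability. Curves span 11 concentrations and are normalized to DMSO and empty wells. Activity is reported as area under the curve and its Z-transform within each cell line.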

A short description of assay [13]: BET inhibitor-based combinations targeting novel dependencies in MECOM-rearranged (r) AML: HNT-34 cell line (AID 2202234).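 Further: plate controls were vehicle wells for no effect and cell-free wells for full effect; nearly all actives have a fitted effect of over 35% in size.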 The essentials: (§2)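 Luminescent ATP readout (CellTiter-Glo, 15 min at room temperature) after 48 hr drug exposure gave viability. Dose-response curves, normalized to DMSO and empty-well controls, were summarized as area under the curve and its mean-centred Z-score.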

Assay [14] can be described thus: BET inhibitor-based combinations targeting novel dependencies in MECOM-rearranged (r) AML: UCSD-AML1 cell line (AID 2202235). Further: nearly all actives have a fitted effect of over 40% in size. Further: potency means the concentration at half of the fitted maximal effect. In a few lines: as §2
The nature of assay [15]: BET inhibitor-based combinations targeting novel dependencies in MECOM-rearranged (r) AML: AML-191 cell line (AID 2202236; further: nearly all actives have a fitted effect of over 35% in size; further: potency means the concentration at half of the fitted maximal effect). In a few lines:
as §1

Assay [16] can be described thus: BET inhibitor-based combinations targeting novel dependencies in MECOM-rearranged (r) AML: AML-194 cell line (AID 2202237; further: nearly all actives have a fitted effect of over 40% in size; further: potency means the concentration at half of the fitted maximal effect). In a few lines:
as §1

A short description of assay [17]: BET inhibitor-based combinations targeting novel dependencies in MECOM-rearranged (r) AML: SET-2 cell line (AID 2202231). Further: nearly all actives have a fitted effect of over 35% in size. Further: potency means the concentration at half of the fitted maximal effect.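 On viability: plate controls were DMSO treated cells for no effect and wells without cells for full effect.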 The settings on record: SET-2 AML cells viability, CellTiter-Glo luminescence, 48 h; viability: hits give low values, concentration not given here. The essentials: as §1
Assay [18] can be described thus: BET inhibitor-based combinations targeting novel dependencies in MECOM-rearranged (r) AML: MV-4-11 cell line (AID 2202233). Further: nearly all actives have a fitted effect of over 45% in size. Further: potency means the concentration at half of the fitted maximal effect. The essentials:
as §2

Values joined by “and” are separate entries in the source; they are usually repeats but may differ in a detail not shown here. Equal entries are not always repeated. Inconclusive results are not listed. Values without a mark were called inactive. Active and inactive are the calls of the source. Unless noted, the call rests on the fitted dose curve; in most records, active means well fitted curve in the direction sought with a large enough effect; inconclusive means small, poorly fitted or top-dose-only effect, or another doubt; inactive means no such curve, though single readings can be large; an effect the other way counts as inactive or inconclusive.

Consider `CC1CN(S(=O)(=O)c2cccc3cnccc23)CCN1` (stereo unspecified), for which the activation in assay [1] was -66.5%. The Potency entry in assay [2], in assay [3], in assay [4], in assay [5], in assay [6] and in [7] was “inactive” in each case. In addition, the Potency entry in assay [8] was “inactive”.
As to `CNC(=O)Oc1ccc2c(c1)[C@]1(C)CCN(C)[C@@H]1N2C`, in [1], the activation is -31.1% and -29.5% and 2.6%. The Potency entry in assay [2], in assay [3] and in assay [9] was “inactive” in each case. In addition, the Potency in assay [5] was 8960 nM (active).
As for `CN(C)C(=O)/N=N/C(=O)N(C)C`, the activation in [1] was -3.88%. For the same compound, the Potency result in assay [2], in [3] and in [5] was “inactive” each time. Also, in assay [7], the Potency is 12700 nM (active).
For the compound `CCCCN(CC)c1nc(C)nc2c1c(C)cn2-c1c(C)cc(C)cc1C`, the activation in assay [1] was 34.4% and -11%. The Potency result in assay [2], in [3], in assay [5], in assay [10] and in [11] was “inactive” throughout. For the same compound, the Potency in assay [9] is 1.26 µM (active) and 12.6 µM (active).
For the compound `C#CCN(C)CCCOc1ccc(Cl)cc1Cl`, the activation in assay [1] is -2.51% and -6.18%. Further, the Potency result in [2] and in [3] was “inactive” each time.
For the compound `O=c1ccc2c(OCCCCc3ccccc3)c3ccoc3cc2o1`, in assay [1], the activation is -37.4%. Also, the Potency result in [2] and in assay [3] was “inactive” each time. The Potency was 1120 nM (active) in assay [5] and 12600 nM (active) in assay [6].
Regarding `CCCCCCN(CCCCCC)C(=O)Cc1c(-c2ccc(F)cc2)[nH]c2ccccc12`, the activation in assay [1] was -10.8%. Besides, the Potency entry in assay [2], in assay [4], in assay [5], in assay [6], in assay [7] and in assay [8] was “inactive” in each case. Also, in [3], the Potency is 10000 nM (active).
In the case of `O=C(O)c1cc(=O)c2c(Cl)cc(Cl)cc2[nH]1`, the activation in assay [1] was -19.2%. Also, the Potency entry in assay [2], in [3], in [5] and in assay [8] was “inactive” in each case.
`O=c1c(O)c(-c2cc(O)c(O)c(O)c2)oc2cc(O)cc(O)c12`: the activation in assay [1] is -9.12% and -2.85%. Also, the Potency result in [2], in assay [3], in assay [5], in assay [7], in assay [12] and in [13] was “inactive” each time. Also, the Potency result in assay [14], in assay [15] and in assay [16] was “inactive” in each case. For the same compound, the Potency in assay [6] was 5650 nM (active).
For the compound `Nc1c(S(=O)(=O)O)cc(Nc2ccc(Nc3nc(Cl)nc(Nc4ccc(S(=O)(=O)O)cc4)n3)c(S(=O)(=O)O)c2)c2c1C(=O)c1ccccc1C2=O`, the activation in assay [1] was -2.44%. For the same compound, the Potency result in assay [2] and in assay [3] was “inactive” each time.
As for `N[C@@H](CS(=O)O)C(=O)O`, the activation in [1] is -27.4%. For the same compound, the Potency entry in [2] and in assay [3] was “inactive” in each case.
Consider `O=C(O)c1ccccc1Nc1cccc(OCc2ccc3ccccc3n2)c1`, for which, in [1], the activation was -13.1%. The Potency entry in [2], in [3] and in [9] was “inactive” throughout. Moreover, the Potency in [5] is 7980 nM (active).
For `Cc1cc(N)c2ccccc2[n+]1CCCCCCCCCC[n+]1c(C)cc(N)c2ccccc21`, in assay [1], the activation was 10%. Besides, the Potency entry in [2], in [3], in assay [4], in assay [5], in assay [10] and in [6] was “inactive” in each case. Besides, the Potency result in [9], in [7], in [11] and in assay [8] was “inactive” throughout.
In the case of `CCOC(=O)N1CCN(/[N+]([O-])=N/Oc2ccc([N+](=O)[O-])cc2[N+](=O)[O-])CC1`, the Potency in assay [1] was 4780 nM (active); in assay [6], 14200 nM (active); in assay [7], 2250 nM (active); in [17], 4680 nM (active); in assay [12] it was 2950 nM (active); in [18], 1860 nM (active). Further, the Potency in assay [14] was 2950 nM (active); in [15], 2090 nM (active); in assay [16] it was 2950 nM (active). Also, the Potency entry in [2], in assay [3] and in [4] was “inactive” throughout.
As for `Cc1cc(Cn2cnc3c2C[C@@H](C(=O)O)N(C(=O)C(c2ccccc2)c2ccccc2)C3)ccc1N`, the activation in [1] is -13.9%. Moreover, the Potency entry in assay [2], in assay [3], in assay [4] and in assay [7] was “inactive” each time.
On to `CN1CCN(CC(=O)N2c3ccccc3C(=O)Nc3cccnc32)CC1`, for which, in assay [1], the activation is -10% and 3.74%. For the same compound, the Potency result in [2], in [3], in [4], in assay [5], in assay [6] and in assay [7] was “inactive” in each case. Besides, in assay [8], the Potency result is “inactive”.
Consider `Cc1[nH]c(=O)c(C#N)cc1-c1ccncc1`, for which the activation in assay [1] is 7.4% and -9.21% and 7.59%. The Potency result in [2], in assay [3], in [4], in assay [6], in [7] and in [12] was “inactive” each time. Further, the Potency result in [18], in [13], in [14], in assay [15] and in assay [16] was “inactive” in each case. For the same compound, the viability in assay [17] is 118%.
Regarding `O=Nc1ccc2oc(=O)ccc2c1`, in assay [1], the activation is -33.9%. In assay [2], the Potency result was “inactive”. The Potency in assay [3] is 1120 nM (active); in assay [4] it was 1270 nM (active); in assay [6], 283 nM (active); in assay [8], 283 nM (active).
With `c1ccc(C(NCCNC(c2ccccc2)c2ccccc2)c2ccccc2)cc1`, the activation in [1] was -16.9%. Further, the Potency entry in assay [2], in [3], in assay [4], in assay [5], in [6] and in assay [7] was “inactive” each time. Further, the Potency result in assay [8] was “inactive”.
Take `Brc1ccc([C@H]2CN3CCSC3=N2)cc1`: in assay [1], the activation was -4.33% and 7.97%. Moreover, the Potency entry in assay [2], in [3], in assay [4], in [5], in assay [6] and in assay [9] was “inactive” in each case. In addition, the Potency entry in assay [7], in assay [11] and in assay [8] was “inactive” throughout.

Broadly, the viability is a read-out of living cells in per cent, often relative to untreated cells.
